Values joined by “and” are separate entries in the source; they are usually repeats but may differ in a detail not shown here. Equal entries are not always repeated. Screen size: about 5,500 compounds; about 2,000 (36%) were called active. About 18% were inconclusive and are not listed. Rule as the data show it: active = normalized growth mostly below about 0.91 (no sharp cut-off); inconclusive = no clear call, values can overlap the other calls; inactive = mostly above about 0.92. This is one part of the list.
Assay: chemical genetic growth profiling, strain panel (AID 1159580);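 also: tested at 20 µM; growth read once vehicle control cultures reached saturation at 30 °C; 1 = growth at the plate median or of vehicle wells; lower values mean less growth of the strain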
Settings: S. cerevisiae deletion strains, growth OD

Measured: normalized growth

COc1cc2c(cc1OC)C(C)NCC2 (stereo unspecified)
inactive: locus YAL013W, strain DEP1, active compounds read low 0.996 | locus YAL021C, strain ccr4, active compounds read low 0.967 | locus YAL026C, strain drs2, active compounds read low 0.959 | locus YAL030W, strain snc1, active compounds read low 0.985 | locus YBL061C, strain skt5, active compounds read low 0.97 | locus YBR009C, strain hhf1, active compounds read low 0.965 | locus YBR021W, strain FUR4, active compounds read low 0.995 | locus YBR023C, strain chs3, active compounds read low 0.957 | locus YBR171W, strain sec66, active compounds read low 0.958 | locus YBR229C, strain ROT2, active compounds read low 0.995 | locus YBR231C, strain swc5, active compounds read low 0.982 | locus YBR279W, strain paf1, active compounds read low 0.989 | locus YCL011C, strain gbp2, active compounds read low 0.979 | locus YCL016C, strain dcc1, active compounds read low 1 | locus YCL029C, strain bik1, active compounds read low 0.979 | locus YCL069W, strain vba3, active compounds read low 0.962 | locus YCR088W, strain abp1, active compounds read low 0.982 | locus YDL005C, strain med2, active compounds read low 0.976 | locus YDL035C, strain GPR1, active compounds read low 1 | locus YDL040C, strain nat1, active compounds read low 0.984 | locus YDL074C, strain BRE1, active compounds read low 1 | locus YDL101C, strain DUN1, active compounds read low 0.996 | locus YDL185W, strain tfp1, active compounds read low 0.986 | locus YDL192W, strain arf1, active compounds read low 0.98 | locus YDR001C, strain nth1, active compounds read low 0.988 | locus YDR069C, strain doa4, active compounds read low 0.921 | locus YDR101C, strain arx1, active compounds read low 0.979 | locus YDR137W, strain rgp1, active compounds read low 0.977 | locus YDR150W, strain NUM1, active compounds read low 1.01 | locus YDR159W, strain sac3, active compounds read low 0.927 | locus YDR162C, strain NBP2, active compounds read low 1.02 | locus YDR195W, strain ref2 0.963 | locus YDR297W, strain sur2, active compounds read low 1 | locus YDR318W, strain mcm21, active compounds read low 0.986 | locus YDR334W, strain swr1, active compounds read low 0.951 | locus YDR335W, strain msn5, active compounds read low 0.971 | locus YDR388W, active compounds read low 0.978 | locus YDR392W, strain spt3, active compounds read low 0.992 | locus YDR502C, strain sam2, active compounds read low 0.981 | locus YEL003W, strain gim4, active compounds read low 0.976 | locus YEL037C, strain rad23, active compounds read low 0.968 | locus YEL061C, strain CIN8 (second series), active compounds read low 0.966 | locus YEL061C, strain CIN8, active compounds read low 0.995 | locus YER015W, strain faa2, active compounds read low 0.976 | locus YER016W, strain bim1, active compounds read low 0.983 | locus YER110C, active compounds read low 0.963 | locus YER111C, strain swi4, active compounds read low 0.959 | locus YER155C, strain BEM2 (second series), active compounds read low 0.985 | locus YER155C, strain BEM2, active compounds read low 0.99 | locus YER167W, strain BCK2, active compounds read low 0.994 | locus YFR010W, strain ubp6, active compounds read low 0.945 | locus YGL078C, strain dbp3, active compounds read low 0.982 | locus YGL086W, strain mad1, active compounds read low 0.982 | locus YGL167C, strain pmr1, active compounds read low 0.969 | locus YGL173C, strain kem1, active compounds read low 0.97 | locus YGL227W, strain vid30, active compounds read low 0.985 | locus YGL240W, strain doc1, active compounds read low 0.986 | locus YGL248W, strain PDE1, active compounds read low 1 | locus YGL253W, strain hxk2, active compounds read low 0.961 | locus YGR078C, strain PAC10, active compounds read low 1.02 | locus YGR135W, strain pre9, active compounds read low 0.959 | locus YGR252W, strain gcn5, active compounds read low 0.996 | locus YHR013C, strain ard1, active compounds read low 0.961 | locus YHR027C, strain rpn1, active compounds read low 0.976 | locus YHR030C, strain SLT2, active compounds read low 0.993 and 1.04 | locus YHR079C, strain IRE1 (second series), active compounds read low 0.979 | locus YHR079C, strain IRE1, active compounds read low 1.03 | locus YHR094C, strain hxt1, active compounds read low 0.985 | locus YHR129C, strain ARP1, active compounds read low 1 | locus YHR142W, strain chs7, active compounds read low 0.988 | locus YHR200W, strain rpn10, active compounds read low 0.98 | locus YIL066C, strain RNR3, active compounds read low 1.02 | locus YIL073C, strain SPO22, active compounds read low 1.02 | locus YIL125W, strain kgd1, active compounds read low 0.981 | locus YIR030C, strain dcg1, active compounds read low 0.976 | locus YJL092W, strain hpr5, active compounds read low 0.936 | locus YJL095W, strain BCK1 (second series), active compounds read low 0.969 | locus YJL095W, strain BCK1, active compounds read low 1.02 and 0.99 | locus YJL115W, strain asf1, active compounds read low 0.951 | locus YJL129C, strain trk1, active compounds read low 0.948 | locus YJL134W, strain LCB3, active compounds read low 0.988 | locus YJL154C, strain vps35, active compounds read low 0.974 | locus YJL164C, strain tpk1, active compounds read low 1.01 | locus YJL166W, strain qcr8, active compounds read low 0.977 | locus YJL168C, strain set2, active compounds read low 0.978 | locus YJL187C, strain SWE1 (second series), active compounds read low 1.01 | locus YJL187C, strain SWE1, active compounds read low 0.961 | locus YJR043C, strain POL32, active compounds read low 1.02 | locus YJR066W, strain TOR1, active compounds read low 0.966 | locus YJR075W, strain HOC1, active compounds read low 1.02 | locus YKL009W, strain mrt4, active compounds read low 0.984 | locus YKL068W, active compounds read low 0.98 | locus YKL085W, strain MDH1 (second series), active compounds read low 1.01 | locus YKL085W, strain MDH1, active compounds read low 1.01 | locus YKL160W, strain elf1, active compounds read low 1.01 | locus YKL190W, strain CNB1, active compounds read low 1 | locus YKR001C, strain vps1, active compounds read low 0.982 | locus YKR026C, strain gcn3, active compounds read low 0.974 | locus YKR091W, strain srl3, active compounds read low 0.987 | locus YLL001W, strain dnm1, active compounds read low 0.977 | locus YLL026W, active compounds read low 0.986 | locus YLL041C, strain sdh2, active compounds read low 0.963 | locus YLR027C, strain aat2, active compounds read low 0.966 | locus YLR039C, strain RIC1, active compounds read low 1.02 | locus YLR058C, strain SHM2, active compounds read low 0.996 | locus YLR102C, strain apc9, active compounds read low 0.991 | locus YLR113W, strain HOG1, active compounds read low 1.01 | locus YLR221C, strain rsa3, active compounds read low 0.989 | locus YLR258W, strain gsy2, active compounds read low 0.978 | locus YLR262C, strain YPT6 (second series), active compounds read low 0.964 | locus YLR262C, strain YPT6, active compounds read low 1.05 | locus YLR268W, strain sec22, active compounds read low 0.987 | locus YLR320W, strain mms22, active compounds read low 0.997 | locus YLR330W, strain CHS5, active compounds read low 0.991 | locus YLR342W, strain FKS1 (second series), active compounds read low 0.999 | locus YLR342W, strain FKS1, active compounds read low 0.982 | locus YLR357W, strain rsc2, active compounds read low 0.94 | locus YLR370C, strain arc18, active compounds read low 0.955 | locus YLR371W, strain rom2, active compounds read low 0.98 | locus YLR384C, strain iki3, active compounds read low 0.996 | locus YLR418C, strain cdc73, active compounds read low 0.98 | locus YML016C, strain PPZ1, active compounds read low 0.988 | locus YML032C, strain rad52, active compounds read low 0.978 | locus YML120C, strain ndi1, active compounds read low 0.989 | locus YML124C, strain tub3, active compounds read low 0.986 | locus YMR058W, strain fet3, active compounds read low 0.972 | locus YMR078C, strain ctf18, active compounds read low 0.981 | locus YMR125W, strain sto1, active compounds read low 0.933 | locus YMR129W, active compounds read low 0.985 | locus YMR205C, strain PFK2, active compounds read low 0.989 | locus YMR223W, strain ubp8, active compounds read low 0.977 | locus YMR231W, strain pep5, active compounds read low 0.964 | locus YMR307W, strain GAS1, active compounds read low 1.03 | locus YNL067W, strain RPL9B, active compounds read low 1.02 | locus YNL071W, strain lat1, active compounds read low 0.981 | locus YNL128W, strain TEP1, active compounds read low 0.998 | locus YNL153C, strain GIM3, active compounds read low 1.02 | locus YNL183C, strain NPR1, active compounds read low 0.974 | locus YNL209W, strain ssb2, active compounds read low 0.976 | locus YNL233W, strain BNI4, active compounds read low 1.02 | locus YNL248C, strain rpa49, active compounds read low 0.955 | locus YNL250W, strain rad50, active compounds read low 0.972 | locus YNL271C, strain bni1, active compounds read low 0.985 | locus YNL298W, strain CLA4, active compounds read low 0.972 | locus YNL307C, strain MCK1, active compounds read low 0.978 | locus YNL322C, strain KRE1 (second series), active compounds read low 0.95 | locus YNR049C, strain mso1, active compounds read low 0.952 | locus YNR052C, strain pop2, active compounds read low 0.974 | locus YOL012C, strain htz1 0.939 | locus YOL147C, strain pex11, active compounds read low 0.989 | locus YOR001W, strain rrp6, active compounds read low 0.951 | locus YOR061W, strain CKA2, active compounds read low 0.992 | locus YOR069W, strain VPS5, active compounds read low 0.987 | locus YOR070C, strain gyp1, active compounds read low 0.986 | locus YOR080W, strain dia2, active compounds read low 0.982 | locus YOR083W, strain WHI5, active compounds read low 1.02 | locus YOR106W, strain vam3, active compounds read low 0.998 | locus YOR136W, strain idh2, active compounds read low 0.976 | locus YOR144C, strain elg1, active compounds read low 0.985 | locus YOR184W, strain ser1, active compounds read low 0.998 | locus YOR231W, strain MKK1, active compounds read low 1.02 | locus YOR265W, strain rbl2, active compounds read low 0.977 | locus YOR270C, strain vph1, active compounds read low 0.949 | locus YOR290C, strain snf2, active compounds read low 0.997 | locus YOR316C, strain cot1, active compounds read low 0.99 | locus YPL051W, strain arl3, active compounds read low 0.972 | locus YPL078C, strain atp4, active compounds read low 1 | locus YPL106C, strain sse1, active compounds read low 0.957 | locus YPL240C, strain hsp82, active compounds read low 0.964 | locus YPL241C, strain CIN2, active compounds read low 1 | locus YPL256C, strain CLN2, active compounds read low 1.03 | locus YPR119W, strain clb2, active compounds read low 0.97 | locus YPR141C, strain kar3, active compounds read low 0.987 | locus YPR163C, strain tif3, active compounds read low 0.994 | locus YPR167C, strain met16, active compounds read low 0.964 | strain wtn01, active compounds read low 0.96

Reference: PubChem BioAssay AID1159580 (chemical genetic matrix, 2015)
